In the supplement of paper PMC11732987, “Enantioselective OTUD7B fragment discovery through chemoproteomics screening and high-throughput optimisation” (Communications Chemistry, 2025):

What was measured:
Assay in all cases: log2 ratio of Biotin-Ahx-Ub-VS probe labelling (fragment/DMSO); higher = less target engagement (more negative = stronger competition), active = hit call of the paper (q ≤ 0.05, log2 ratio ≤ -1)
Conditions in all cases: compound concentration: 200 uM; treatment time: 3 h
USP42 = target: T1, USP42 (UniProt Q9H9J4)
T1 sequence (whole entry): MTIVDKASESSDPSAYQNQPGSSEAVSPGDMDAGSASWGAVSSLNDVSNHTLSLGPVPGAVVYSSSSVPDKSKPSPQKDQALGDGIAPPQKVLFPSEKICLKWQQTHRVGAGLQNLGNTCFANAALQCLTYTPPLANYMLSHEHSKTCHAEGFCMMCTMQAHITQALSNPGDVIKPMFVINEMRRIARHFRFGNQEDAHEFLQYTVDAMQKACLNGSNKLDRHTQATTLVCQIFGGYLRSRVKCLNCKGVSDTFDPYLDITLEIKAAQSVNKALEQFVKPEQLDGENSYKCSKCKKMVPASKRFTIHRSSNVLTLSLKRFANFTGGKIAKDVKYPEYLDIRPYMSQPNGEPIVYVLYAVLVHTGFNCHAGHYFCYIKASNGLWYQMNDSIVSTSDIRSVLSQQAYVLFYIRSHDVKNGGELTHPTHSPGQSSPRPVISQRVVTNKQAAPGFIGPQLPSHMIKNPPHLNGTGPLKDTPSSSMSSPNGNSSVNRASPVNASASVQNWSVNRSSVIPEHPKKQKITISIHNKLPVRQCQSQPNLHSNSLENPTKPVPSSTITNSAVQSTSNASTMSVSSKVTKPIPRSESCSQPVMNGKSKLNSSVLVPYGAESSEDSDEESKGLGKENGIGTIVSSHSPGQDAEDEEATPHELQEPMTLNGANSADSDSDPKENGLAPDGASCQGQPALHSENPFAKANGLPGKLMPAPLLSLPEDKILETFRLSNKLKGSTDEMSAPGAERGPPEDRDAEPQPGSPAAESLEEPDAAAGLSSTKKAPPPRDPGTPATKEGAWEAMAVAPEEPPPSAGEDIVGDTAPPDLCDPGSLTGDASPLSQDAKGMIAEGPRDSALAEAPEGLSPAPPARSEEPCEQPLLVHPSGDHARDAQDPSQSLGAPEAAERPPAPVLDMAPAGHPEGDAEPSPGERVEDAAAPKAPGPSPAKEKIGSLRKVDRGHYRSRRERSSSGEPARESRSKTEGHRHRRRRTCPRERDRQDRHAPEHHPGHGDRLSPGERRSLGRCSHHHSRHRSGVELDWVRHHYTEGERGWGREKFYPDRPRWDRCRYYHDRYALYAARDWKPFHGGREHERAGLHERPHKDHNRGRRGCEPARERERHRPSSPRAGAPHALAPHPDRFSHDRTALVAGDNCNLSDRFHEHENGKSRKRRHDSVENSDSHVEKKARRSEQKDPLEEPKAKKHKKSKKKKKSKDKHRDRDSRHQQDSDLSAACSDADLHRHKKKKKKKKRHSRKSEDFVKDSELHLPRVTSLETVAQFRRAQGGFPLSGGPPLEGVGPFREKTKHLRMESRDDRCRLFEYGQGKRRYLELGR
Method in brief: (§1)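 Labelled DUBs were enriched with NeutrAvidin, digested with LysC and trypsin, and run by diaPASEF LC-MS/MS. The labelling used Biotin-Ahx-Ub-VS at 0.5 µM final for 1 h on HEK293T lysate (495 µg per sample) previously treated in triplicate with fragment at 200 µM or vehicle for 3 h. Values are average log2 fragment/vehicle ratios by unpaired t-test on global-median-normalised Spectronaut quantities of proteins with ≥2 unique peptides.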

USP46 = USP46 (UniProt P62068)
USP46, sequence (P62068 whole entry): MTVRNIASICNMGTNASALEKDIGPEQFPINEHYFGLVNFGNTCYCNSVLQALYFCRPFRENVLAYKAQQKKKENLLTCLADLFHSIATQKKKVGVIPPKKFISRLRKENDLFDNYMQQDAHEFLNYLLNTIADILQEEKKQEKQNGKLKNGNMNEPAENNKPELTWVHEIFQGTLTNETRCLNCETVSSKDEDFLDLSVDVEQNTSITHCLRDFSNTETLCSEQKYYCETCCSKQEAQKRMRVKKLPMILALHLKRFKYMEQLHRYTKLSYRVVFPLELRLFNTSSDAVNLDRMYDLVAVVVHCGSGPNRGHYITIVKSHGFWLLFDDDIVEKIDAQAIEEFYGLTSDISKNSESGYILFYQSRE
Method in brief: as §1

USP47 = target: T2, USP47 (UniProt Q96K76)
T2 sequence (whole entry): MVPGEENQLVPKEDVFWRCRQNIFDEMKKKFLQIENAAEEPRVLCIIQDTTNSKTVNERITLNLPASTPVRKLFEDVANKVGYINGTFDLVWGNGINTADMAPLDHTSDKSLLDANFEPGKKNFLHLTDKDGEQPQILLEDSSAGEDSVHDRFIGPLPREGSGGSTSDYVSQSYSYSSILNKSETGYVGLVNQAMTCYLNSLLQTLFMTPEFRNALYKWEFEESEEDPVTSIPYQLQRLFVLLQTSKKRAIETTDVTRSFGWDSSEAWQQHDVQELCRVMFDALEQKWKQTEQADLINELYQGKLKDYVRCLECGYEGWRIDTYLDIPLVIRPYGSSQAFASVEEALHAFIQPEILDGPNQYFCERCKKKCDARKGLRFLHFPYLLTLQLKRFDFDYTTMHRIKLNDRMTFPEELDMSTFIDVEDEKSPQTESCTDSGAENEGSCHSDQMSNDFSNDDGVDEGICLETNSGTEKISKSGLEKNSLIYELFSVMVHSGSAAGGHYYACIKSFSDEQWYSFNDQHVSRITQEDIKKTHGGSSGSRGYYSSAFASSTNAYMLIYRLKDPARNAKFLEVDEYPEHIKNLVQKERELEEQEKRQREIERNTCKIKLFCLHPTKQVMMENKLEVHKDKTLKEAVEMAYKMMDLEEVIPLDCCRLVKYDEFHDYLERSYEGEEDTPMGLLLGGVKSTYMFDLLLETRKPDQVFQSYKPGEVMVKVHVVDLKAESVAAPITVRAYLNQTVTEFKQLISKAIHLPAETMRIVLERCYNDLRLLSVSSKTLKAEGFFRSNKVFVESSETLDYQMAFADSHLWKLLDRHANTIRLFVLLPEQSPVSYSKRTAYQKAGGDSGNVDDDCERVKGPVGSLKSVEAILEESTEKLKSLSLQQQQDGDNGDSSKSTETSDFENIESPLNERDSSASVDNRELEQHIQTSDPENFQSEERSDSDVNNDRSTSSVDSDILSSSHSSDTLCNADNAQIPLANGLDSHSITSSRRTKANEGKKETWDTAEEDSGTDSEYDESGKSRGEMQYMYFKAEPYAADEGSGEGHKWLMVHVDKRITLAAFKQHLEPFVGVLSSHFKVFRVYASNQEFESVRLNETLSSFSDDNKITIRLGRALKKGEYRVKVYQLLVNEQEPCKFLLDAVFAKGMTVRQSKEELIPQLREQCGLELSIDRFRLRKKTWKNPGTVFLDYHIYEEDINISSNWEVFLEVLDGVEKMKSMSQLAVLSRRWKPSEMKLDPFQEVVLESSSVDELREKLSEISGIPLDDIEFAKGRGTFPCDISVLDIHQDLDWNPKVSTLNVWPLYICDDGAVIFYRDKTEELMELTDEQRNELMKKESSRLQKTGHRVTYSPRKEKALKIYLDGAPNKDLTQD
Method in brief: as §1

USP48 = target: T3, USP48 (UniProt Q86UV5)
T3 sequence (whole entry): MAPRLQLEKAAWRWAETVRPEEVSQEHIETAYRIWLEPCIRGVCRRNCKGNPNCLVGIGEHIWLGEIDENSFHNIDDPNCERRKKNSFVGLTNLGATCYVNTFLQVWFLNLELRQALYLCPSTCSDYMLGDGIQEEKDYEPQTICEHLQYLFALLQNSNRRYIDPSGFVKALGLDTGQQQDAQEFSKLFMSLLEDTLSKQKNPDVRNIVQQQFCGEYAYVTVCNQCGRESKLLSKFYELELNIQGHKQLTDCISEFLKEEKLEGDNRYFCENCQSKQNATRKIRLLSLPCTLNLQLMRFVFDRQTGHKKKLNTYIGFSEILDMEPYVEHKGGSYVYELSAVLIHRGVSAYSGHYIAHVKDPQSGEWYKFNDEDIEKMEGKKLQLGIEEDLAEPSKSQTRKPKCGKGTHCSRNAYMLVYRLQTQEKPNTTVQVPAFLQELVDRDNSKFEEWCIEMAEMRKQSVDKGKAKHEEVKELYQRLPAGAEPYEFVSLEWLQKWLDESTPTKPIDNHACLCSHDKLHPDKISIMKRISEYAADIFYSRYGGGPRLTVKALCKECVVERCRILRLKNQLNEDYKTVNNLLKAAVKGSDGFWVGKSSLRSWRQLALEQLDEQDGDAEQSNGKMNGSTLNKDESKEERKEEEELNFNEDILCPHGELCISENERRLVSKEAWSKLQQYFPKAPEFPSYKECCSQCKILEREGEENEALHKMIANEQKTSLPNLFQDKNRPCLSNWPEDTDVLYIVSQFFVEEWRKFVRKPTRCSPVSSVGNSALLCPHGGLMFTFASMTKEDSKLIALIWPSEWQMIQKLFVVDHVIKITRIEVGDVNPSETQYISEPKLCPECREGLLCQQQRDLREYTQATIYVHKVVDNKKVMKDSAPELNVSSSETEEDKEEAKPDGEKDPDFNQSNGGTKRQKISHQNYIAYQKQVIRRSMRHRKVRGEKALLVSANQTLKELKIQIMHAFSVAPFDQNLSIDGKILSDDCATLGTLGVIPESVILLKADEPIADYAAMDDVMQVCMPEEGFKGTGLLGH
Method in brief: as §1

USP5 = target: T4, USP5 (UniProt P45974)
T4 sequence (whole entry): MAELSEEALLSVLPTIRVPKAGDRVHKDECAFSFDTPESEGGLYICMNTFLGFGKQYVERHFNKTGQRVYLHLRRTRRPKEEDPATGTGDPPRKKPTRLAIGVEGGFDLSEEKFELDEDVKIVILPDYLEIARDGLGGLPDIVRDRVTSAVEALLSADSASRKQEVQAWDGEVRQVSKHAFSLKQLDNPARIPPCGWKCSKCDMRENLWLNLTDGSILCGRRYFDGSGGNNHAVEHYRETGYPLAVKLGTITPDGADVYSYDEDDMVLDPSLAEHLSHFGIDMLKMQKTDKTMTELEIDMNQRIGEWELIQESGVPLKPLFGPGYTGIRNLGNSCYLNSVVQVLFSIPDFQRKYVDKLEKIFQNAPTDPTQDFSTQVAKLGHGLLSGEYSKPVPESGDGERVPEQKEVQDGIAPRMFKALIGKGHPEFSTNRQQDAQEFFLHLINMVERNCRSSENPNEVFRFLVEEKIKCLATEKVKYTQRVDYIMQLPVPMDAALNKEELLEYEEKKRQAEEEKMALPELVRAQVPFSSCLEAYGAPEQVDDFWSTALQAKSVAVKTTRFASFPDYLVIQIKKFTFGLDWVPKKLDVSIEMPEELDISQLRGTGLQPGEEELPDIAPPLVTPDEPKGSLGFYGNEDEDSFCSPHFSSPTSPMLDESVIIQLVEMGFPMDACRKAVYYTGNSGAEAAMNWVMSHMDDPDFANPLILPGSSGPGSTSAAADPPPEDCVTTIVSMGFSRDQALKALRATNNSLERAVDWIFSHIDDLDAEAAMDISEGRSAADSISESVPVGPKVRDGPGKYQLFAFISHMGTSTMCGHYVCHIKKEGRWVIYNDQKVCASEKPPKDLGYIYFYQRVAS
Method in brief: as §1

USP54 = USP54 (UniProt Q70EL1)
USP54, sequence (Q70EL1 whole entry): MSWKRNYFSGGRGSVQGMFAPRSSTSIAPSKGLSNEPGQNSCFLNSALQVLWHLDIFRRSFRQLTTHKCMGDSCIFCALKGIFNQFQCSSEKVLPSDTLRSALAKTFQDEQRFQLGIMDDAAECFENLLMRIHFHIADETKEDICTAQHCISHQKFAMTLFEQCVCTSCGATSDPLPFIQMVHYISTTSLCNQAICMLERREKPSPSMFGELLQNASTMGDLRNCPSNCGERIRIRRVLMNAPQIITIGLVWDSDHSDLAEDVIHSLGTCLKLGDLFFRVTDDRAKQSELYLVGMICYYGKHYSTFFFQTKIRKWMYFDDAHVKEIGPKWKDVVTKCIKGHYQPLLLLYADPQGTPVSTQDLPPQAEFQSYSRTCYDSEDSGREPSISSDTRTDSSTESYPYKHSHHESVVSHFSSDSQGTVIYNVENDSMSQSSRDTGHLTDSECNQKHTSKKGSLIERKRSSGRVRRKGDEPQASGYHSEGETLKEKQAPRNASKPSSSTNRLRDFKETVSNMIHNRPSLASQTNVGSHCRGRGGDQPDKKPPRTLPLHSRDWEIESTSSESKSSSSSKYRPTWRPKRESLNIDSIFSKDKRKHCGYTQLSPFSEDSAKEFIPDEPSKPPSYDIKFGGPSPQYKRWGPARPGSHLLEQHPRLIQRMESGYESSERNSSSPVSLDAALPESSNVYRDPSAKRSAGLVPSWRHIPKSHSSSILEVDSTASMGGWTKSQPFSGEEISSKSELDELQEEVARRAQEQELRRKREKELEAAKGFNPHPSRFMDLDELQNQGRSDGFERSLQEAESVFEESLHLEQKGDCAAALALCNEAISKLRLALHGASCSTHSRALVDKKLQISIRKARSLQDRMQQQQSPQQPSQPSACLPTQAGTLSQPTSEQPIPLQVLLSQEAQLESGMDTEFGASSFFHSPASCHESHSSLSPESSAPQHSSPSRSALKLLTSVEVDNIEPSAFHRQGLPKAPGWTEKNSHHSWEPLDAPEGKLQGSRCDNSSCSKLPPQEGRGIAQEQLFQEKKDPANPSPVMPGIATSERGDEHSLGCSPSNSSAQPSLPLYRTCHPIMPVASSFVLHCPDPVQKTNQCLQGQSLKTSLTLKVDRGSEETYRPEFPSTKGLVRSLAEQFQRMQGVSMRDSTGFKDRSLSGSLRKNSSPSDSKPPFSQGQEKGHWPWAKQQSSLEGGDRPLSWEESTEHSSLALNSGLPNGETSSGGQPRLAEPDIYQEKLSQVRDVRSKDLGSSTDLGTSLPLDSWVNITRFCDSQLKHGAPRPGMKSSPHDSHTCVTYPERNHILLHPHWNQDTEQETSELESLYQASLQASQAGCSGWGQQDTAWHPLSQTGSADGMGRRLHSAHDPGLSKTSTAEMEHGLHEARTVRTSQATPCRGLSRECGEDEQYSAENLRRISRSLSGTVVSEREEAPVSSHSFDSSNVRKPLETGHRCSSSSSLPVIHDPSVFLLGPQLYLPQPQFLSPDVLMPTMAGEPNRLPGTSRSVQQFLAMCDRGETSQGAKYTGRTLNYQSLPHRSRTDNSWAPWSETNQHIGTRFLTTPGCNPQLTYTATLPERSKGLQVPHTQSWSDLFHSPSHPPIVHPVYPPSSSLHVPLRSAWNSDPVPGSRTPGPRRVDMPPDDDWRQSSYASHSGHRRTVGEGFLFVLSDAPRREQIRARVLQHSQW
Method in brief: as §1

USP7 = USP7 (UniProt Q93009)
Method in brief: as §1

USP8 = target: T5, USP8 (UniProt P40818)
T5 sequence (whole entry): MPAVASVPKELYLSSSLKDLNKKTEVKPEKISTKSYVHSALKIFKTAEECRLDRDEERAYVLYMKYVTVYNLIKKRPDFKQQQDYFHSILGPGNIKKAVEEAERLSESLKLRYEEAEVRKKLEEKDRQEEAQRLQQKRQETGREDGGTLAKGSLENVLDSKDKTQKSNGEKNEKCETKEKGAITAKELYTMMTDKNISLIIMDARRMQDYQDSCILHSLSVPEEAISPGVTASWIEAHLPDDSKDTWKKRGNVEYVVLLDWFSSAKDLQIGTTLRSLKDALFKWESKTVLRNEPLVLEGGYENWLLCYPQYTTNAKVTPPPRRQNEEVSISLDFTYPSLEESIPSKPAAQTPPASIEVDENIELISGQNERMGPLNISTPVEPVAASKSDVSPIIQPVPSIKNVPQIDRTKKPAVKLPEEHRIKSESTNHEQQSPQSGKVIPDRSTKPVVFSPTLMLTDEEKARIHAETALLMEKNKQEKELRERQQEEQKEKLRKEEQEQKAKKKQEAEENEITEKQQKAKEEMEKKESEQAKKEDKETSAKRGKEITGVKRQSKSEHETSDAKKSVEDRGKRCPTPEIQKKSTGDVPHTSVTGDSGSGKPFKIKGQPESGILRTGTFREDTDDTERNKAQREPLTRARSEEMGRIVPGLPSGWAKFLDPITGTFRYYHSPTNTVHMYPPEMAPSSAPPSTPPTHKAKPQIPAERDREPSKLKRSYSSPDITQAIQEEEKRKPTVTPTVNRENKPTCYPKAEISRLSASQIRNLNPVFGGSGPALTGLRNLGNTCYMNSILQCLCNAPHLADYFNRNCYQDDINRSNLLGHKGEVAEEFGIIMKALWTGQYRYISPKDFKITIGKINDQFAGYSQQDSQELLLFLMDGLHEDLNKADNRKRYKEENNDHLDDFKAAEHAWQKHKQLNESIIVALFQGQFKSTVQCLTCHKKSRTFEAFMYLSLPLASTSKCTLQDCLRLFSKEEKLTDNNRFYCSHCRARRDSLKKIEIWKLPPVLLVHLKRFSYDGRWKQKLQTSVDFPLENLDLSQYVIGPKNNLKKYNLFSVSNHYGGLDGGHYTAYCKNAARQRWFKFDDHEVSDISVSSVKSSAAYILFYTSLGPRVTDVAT
Method in brief: as §1

USP9X = USP9X (UniProt Q93008)
USP9X, sequence (Q93008 whole entry): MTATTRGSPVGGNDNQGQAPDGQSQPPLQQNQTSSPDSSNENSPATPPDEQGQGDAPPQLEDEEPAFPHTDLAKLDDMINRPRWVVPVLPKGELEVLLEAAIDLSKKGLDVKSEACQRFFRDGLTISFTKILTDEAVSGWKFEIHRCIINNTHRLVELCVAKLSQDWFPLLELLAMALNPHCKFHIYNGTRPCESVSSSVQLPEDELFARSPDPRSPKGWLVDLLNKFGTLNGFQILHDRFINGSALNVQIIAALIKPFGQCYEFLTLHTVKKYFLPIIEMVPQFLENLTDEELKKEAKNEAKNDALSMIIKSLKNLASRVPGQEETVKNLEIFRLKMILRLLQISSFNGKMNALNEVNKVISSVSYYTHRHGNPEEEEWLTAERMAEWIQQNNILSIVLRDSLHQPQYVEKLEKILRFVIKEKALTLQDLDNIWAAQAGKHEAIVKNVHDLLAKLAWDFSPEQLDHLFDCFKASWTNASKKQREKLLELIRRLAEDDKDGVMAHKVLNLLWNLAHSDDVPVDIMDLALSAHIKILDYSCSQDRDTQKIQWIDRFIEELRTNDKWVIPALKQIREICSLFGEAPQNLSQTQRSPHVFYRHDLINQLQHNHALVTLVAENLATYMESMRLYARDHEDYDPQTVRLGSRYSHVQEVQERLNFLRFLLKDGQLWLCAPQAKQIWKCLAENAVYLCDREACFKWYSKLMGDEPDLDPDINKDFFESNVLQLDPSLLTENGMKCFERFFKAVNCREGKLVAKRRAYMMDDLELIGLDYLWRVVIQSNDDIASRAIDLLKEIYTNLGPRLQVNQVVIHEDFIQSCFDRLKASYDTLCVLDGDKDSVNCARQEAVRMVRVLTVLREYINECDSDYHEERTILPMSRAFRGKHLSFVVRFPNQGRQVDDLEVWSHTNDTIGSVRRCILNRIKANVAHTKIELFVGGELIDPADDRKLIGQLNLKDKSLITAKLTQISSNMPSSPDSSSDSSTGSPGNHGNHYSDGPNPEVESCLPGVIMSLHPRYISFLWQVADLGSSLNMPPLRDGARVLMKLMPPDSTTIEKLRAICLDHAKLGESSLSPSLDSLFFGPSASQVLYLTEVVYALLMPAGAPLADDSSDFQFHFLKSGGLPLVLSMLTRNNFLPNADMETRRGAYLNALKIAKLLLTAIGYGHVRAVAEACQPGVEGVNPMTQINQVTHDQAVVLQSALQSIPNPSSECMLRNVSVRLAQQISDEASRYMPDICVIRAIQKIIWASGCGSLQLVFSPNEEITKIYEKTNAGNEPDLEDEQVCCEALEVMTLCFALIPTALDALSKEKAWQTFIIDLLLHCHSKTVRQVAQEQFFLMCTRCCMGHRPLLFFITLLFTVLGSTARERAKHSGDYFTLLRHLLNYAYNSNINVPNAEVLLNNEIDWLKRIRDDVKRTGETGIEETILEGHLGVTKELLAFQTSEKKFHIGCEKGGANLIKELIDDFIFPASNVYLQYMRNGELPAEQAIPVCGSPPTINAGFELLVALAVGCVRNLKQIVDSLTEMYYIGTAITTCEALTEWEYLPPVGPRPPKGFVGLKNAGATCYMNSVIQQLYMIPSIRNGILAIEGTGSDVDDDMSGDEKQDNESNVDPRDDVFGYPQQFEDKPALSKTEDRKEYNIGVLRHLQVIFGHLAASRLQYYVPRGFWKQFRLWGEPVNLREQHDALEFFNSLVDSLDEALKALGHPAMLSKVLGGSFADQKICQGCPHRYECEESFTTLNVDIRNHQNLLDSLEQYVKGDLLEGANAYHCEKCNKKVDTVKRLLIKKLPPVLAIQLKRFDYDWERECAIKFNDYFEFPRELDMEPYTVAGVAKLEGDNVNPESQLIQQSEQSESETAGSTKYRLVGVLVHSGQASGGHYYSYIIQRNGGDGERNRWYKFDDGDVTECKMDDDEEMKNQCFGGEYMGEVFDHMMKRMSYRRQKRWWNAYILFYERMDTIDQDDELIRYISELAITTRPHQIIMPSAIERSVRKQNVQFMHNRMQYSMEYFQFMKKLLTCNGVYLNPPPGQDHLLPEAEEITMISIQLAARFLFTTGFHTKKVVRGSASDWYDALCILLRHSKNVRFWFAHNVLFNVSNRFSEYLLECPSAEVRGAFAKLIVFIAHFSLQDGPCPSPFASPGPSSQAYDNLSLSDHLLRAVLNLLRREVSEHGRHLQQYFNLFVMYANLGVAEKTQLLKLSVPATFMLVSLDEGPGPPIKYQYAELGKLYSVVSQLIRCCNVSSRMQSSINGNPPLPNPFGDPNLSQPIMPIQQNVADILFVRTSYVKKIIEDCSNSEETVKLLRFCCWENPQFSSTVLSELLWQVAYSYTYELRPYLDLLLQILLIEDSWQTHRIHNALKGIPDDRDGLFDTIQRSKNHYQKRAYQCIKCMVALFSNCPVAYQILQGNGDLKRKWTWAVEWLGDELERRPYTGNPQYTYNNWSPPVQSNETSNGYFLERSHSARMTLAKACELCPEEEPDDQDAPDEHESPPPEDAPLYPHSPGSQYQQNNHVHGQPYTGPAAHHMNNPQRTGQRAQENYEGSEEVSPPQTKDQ
Method in brief: as §1

UniProt O00487 = target: UniProt O00487
UniProt O00487, sequence (O00487 whole entry): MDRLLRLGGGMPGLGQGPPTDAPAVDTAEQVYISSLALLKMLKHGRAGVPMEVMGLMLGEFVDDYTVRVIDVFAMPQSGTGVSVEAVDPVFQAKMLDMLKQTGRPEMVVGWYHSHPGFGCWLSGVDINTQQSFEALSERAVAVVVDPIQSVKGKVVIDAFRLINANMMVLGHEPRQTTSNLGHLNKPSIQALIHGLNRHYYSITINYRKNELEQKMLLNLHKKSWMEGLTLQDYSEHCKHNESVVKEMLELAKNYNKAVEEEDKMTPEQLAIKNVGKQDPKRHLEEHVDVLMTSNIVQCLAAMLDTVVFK
Method in brief: as §1

Measured: log2 ratio of Biotin-Ahx-Ub-VS probe labelling

O=C(CCl)NCc1ccc(Cl)cc1
inactive: USP42 0.175 | USP46 -0.0156 | USP47 -0.0592 | USP48 0.107 | USP5 -0.0207 | USP54 -0.625 | USP7 -0.206 | USP8 0.105 | USP9X 0.00725 | UniProt O00487 -0.0216
